# Experiments:
# Test in all cases: DAPPL (digital affinity profiling via proximity ligation, sequencing); 10 mM Tris-HCl pH 7.5, 50 mM NaCl, 1 mM DTT, 4% glycerol, room temperature, 30 min; GST-TFs on glutathione beads, 16-mer random dsDNA library, 0.1% formaldehyde crosslink after washing; high values mean tight binding
# Conditions in all cases: protein: recombinant; tags: N-terminal GST; dsDNA, one strand shown
# [1] = target: T1, ETV2 (Homo sapiens, UniProt O00321 1-342)
# T1 sequence: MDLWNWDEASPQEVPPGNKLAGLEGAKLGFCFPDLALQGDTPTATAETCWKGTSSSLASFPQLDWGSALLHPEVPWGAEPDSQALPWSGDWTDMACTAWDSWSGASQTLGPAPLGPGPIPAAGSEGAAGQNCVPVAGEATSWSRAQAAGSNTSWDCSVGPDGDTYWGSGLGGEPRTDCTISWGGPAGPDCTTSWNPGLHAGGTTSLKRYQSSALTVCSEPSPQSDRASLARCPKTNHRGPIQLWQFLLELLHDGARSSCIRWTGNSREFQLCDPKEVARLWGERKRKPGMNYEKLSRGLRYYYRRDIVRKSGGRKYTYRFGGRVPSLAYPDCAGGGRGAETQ
# Method in brief: (§1)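 Yeast served to express human transcription factors as GST fusions, which were then captured on glutathione beads and labelled with DNA barcodes. Pooled with a tag-only sample, they were incubated with 200 nmole of a 16-mer random double-stranded DNA library for 30 min at room temperature in Tris/NaCl/DTT/glycerol buffer, washed, crosslinked with 0.1% formaldehyde, ligated by proximity, amplified by PCR and sequenced. Dividing each hexamer's read frequency for a factor by its frequency for the tag-only sample gives the binding signal.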
# [2] = target: T2, ELF3 (Homo sapiens, UniProt P78545 1-371)
# T2 sequence: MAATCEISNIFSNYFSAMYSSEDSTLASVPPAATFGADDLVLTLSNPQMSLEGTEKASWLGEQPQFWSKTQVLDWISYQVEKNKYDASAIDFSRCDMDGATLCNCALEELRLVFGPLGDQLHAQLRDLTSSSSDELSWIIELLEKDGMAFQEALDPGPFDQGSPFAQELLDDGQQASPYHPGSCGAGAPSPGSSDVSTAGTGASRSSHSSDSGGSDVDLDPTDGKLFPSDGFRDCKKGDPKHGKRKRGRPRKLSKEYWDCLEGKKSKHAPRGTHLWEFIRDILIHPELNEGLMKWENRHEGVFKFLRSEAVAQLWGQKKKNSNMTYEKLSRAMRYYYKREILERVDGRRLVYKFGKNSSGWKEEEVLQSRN
# Method in brief: as §1
# [3] = target: ETV1 (Homo sapiens, UniProt P50549 1-477)
# Chain of ETV1 (P50549 whole entry): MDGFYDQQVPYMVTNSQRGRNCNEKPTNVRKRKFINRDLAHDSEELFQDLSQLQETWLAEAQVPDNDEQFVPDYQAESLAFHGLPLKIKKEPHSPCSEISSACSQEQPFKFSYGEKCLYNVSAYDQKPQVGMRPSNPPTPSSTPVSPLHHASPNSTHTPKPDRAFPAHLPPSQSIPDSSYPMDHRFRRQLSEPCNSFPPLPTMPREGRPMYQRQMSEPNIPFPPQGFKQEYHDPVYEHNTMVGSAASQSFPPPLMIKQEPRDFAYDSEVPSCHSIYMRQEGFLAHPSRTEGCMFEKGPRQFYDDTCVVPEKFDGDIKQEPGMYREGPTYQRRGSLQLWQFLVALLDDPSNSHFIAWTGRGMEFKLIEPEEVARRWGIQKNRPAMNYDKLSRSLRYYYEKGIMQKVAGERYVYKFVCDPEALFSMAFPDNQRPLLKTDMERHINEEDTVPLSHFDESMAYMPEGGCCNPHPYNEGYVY
# Method in brief: as §1
# [4] = target: T3, ERF (Homo sapiens, UniProt P50548 1-548)
# T3 sequence: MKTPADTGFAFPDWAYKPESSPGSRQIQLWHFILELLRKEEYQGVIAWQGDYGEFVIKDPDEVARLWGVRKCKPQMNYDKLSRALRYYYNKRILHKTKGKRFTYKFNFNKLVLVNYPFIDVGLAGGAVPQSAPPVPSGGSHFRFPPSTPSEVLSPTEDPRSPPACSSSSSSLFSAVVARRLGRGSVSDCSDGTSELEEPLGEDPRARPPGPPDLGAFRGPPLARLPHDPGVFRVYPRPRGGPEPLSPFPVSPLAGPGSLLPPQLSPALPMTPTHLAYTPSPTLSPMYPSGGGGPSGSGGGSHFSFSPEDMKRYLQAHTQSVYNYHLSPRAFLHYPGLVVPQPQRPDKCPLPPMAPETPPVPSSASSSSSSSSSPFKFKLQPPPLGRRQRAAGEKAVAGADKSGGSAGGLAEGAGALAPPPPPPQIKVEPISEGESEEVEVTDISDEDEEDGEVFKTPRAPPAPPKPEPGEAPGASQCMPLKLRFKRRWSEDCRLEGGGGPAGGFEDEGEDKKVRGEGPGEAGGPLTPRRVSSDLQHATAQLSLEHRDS
# Method in brief: as §1
# [5] = target: T4, ETV3L (Homo sapiens, UniProt Q6ZN32 1-361)
# T4 sequence: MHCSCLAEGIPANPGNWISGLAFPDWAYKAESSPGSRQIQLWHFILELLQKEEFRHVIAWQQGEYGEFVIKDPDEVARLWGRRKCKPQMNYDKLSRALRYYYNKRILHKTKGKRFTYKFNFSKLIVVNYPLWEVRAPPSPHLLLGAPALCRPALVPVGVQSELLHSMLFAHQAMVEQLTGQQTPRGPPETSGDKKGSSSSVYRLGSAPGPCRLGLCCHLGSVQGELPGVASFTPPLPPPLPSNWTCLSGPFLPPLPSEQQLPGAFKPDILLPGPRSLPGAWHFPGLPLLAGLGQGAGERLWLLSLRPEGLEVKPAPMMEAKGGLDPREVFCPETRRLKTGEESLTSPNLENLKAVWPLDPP
# Method in brief: as §1
# [6] = target: T5, ETS2 (Homo sapiens, UniProt P15036 1-469)
# T5 sequence: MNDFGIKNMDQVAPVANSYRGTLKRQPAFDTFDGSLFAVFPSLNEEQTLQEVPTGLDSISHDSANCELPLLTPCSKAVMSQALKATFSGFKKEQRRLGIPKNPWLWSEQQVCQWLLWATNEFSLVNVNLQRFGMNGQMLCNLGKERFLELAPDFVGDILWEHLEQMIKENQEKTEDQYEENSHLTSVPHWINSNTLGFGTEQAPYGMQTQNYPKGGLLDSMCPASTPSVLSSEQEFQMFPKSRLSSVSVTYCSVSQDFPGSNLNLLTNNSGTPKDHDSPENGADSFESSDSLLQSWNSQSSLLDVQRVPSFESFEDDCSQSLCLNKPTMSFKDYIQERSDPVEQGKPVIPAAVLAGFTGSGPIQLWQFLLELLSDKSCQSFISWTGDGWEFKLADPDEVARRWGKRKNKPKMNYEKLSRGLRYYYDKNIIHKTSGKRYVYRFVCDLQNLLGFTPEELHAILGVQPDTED
# Method in brief: as §1
# [7] = target: T6, SPDEF (Homo sapiens, UniProt O95238 1-335)
# T6 sequence: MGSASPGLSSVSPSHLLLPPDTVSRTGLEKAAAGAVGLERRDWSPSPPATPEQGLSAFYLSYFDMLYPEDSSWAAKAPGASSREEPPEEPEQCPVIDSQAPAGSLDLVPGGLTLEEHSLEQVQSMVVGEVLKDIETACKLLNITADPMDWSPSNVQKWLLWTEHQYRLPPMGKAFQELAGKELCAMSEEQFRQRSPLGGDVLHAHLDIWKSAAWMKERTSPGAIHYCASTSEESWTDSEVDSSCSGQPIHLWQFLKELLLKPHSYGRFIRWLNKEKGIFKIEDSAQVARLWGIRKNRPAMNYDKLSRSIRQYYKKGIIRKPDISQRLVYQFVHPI
# Method in brief: as §1
# [8] = target: T7, ETV7 (Homo sapiens, UniProt Q9Y603 1-341)
# T7 sequence: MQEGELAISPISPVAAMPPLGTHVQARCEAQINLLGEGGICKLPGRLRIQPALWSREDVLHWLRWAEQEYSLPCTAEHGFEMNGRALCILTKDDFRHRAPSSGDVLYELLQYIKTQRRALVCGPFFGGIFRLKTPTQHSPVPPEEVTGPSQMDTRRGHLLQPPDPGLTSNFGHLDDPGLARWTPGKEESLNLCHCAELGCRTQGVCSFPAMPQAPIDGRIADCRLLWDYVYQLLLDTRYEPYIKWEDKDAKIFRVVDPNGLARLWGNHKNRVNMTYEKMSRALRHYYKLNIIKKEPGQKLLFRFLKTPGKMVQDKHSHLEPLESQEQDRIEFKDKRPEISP
# Method in brief: as §1
# [9] = target: T8, ETV3 (Homo sapiens, UniProt P41162-2 1-143)
# T8 sequence: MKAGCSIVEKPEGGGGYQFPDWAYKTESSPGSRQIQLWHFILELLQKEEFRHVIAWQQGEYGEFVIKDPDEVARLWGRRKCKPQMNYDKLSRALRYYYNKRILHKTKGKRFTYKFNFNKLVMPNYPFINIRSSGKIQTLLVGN
# Method in brief: as §1
# [10] = target: ETV6 (Homo sapiens, UniProt P41212 1-452)
# Chain of ETV6 (P41212 whole entry): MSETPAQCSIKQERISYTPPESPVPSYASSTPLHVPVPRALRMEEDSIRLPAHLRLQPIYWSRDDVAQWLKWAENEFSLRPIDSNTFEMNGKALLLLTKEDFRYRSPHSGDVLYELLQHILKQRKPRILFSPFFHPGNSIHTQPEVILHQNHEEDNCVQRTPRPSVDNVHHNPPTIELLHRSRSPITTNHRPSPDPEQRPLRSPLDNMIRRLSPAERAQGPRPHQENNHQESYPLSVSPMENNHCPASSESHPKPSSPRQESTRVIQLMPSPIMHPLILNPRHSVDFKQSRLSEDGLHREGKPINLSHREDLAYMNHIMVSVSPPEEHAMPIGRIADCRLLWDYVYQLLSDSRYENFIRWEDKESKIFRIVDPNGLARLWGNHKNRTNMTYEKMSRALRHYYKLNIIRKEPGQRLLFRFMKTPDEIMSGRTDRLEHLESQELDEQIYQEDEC
# Method in brief: as §1
sequence,measurement,setting,value
GCTATC,binding signal,[1],"1.04 fold enrichment (6-mer frequency, TF over GST control)"
same,binding signal,[2],"1.04 fold enrichment (6-mer frequency, TF over GST control)"
same,binding signal,[3],"1.09 fold enrichment (6-mer frequency, TF over GST control)"
same,binding signal,[4],"1.13 fold enrichment (6-mer frequency, TF over GST control)"
same,binding signal,[5],"1.07 fold enrichment (6-mer frequency, TF over GST control)"
same,binding signal,[6],"1.01 fold enrichment (6-mer frequency, TF over GST control)"
same,binding signal,[7],"1.11 fold enrichment (6-mer frequency, TF over GST control)"
same,binding signal,[8],"1.18 fold enrichment (6-mer frequency, TF over GST control)"
same,binding signal,[9],"1.03 fold enrichment (6-mer frequency, TF over GST control)"
same,binding signal,[10],"1.06 fold enrichment (6-mer frequency, TF over GST control)"

# Reference: paper PMC7862700, “An all-to-all approach to the identification of sequence-specific readers for epigenetic DNA modifications on cytosine”
